About 40 (4%) of roughly 1,100 compounds were called active.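 The calls were made as follows: active = average inhibition above the solvent-only control wells' mean plus 3 SD (cut at about 15% in these data); inactive = the rest.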 Not all results are given here.

The assay is described as follows: compounds lowering TTR transcription reporter in HuH7 – cell-based, luminescence, HuH7 hepatoma, counter-screen for TTR transcription activator project (AID 1117279).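 Also: 0% = cells with DMSO only and 100% = cells with inhibitor control FD; inhibitors lower well luminescence so higher value means more inhibition.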 To be noted: HuH7 TTR promoter-Gaussia luciferase reporter, at 16.7 µM, active compounds read high. On the technique in general: The purpose of a counterscreen is to sort out artefacts and off-target activity.
By inhibition is commonly meant the change of the read-out against control, counted positive when it falls. On to `O=S(=O)(NCCCN1CCOCC1)c1ccc(F)c(Cl)c1`, for which the inhibition was -2.54% (inactive).

As for `O=C(Nc1ccccc1C(=O)N1CCCCCC1)c1ccccc1Cl`, the inhibition was -17.5% (inactive).

In the case of `Cc1c(C#N)c(NC(=O)c2ccccc2)n(Cc2ccccc2)c1C`, the inhibition is -8.18% (inactive). For the compound `COc1cccc(-c2cnc(C(O)c3ccccc3OC)[nH]2)c1` (stereo unspecified), the inhibition was -13.2% (inactive). Turning to `O=S(=O)(NCc1ccccc1Br)c1ccccc1Br`, the inhibition is 6.86% (inactive). For the compound `Cc1cc(C)c2nc3nc(C)cc(C)c3c(N)c2c1`, the inhibition was -40.1% (inactive).

In the case of `Cc1cccc(C)c1NC(=O)CN1C(=O)C(C)Oc2ccccc21` (stereo unspecified), the inhibition was 1.63% (inactive). As to `Cc1ccccc1/[N+]([O-])=C/c1ccncc1`, the inhibition is -5.47% (inactive). Turning to `C(=N\n1cnnc1)/c1cccnc1`, the inhibition was -6.37% (inactive). Turning to `CCOc1ccccc1NC(=O)COc1ccc(S(=O)(=O)N2CCCC2)cc1`, the inhibition was -35.5% (inactive). `O=C(O)C1OC(C(=O)O)C2C1C(F)(F)C2(F)F` (stereo unspecified): the inhibition is -13.2% (inactive). Turning to `O=C(NNC1=NCCC1)c1cccc(S(=O)(=O)N2CCCCC2)c1`, the inhibition was -4.93% (inactive).

For `Cc1cccc(N2C(=O)CC(SC(N)=Nc3ccccc3)C2=O)c1` (stereo unspecified), the inhibition is -9.09% (inactive).

In the case of `Nc1nc(SCC(=O)Nc2ccc(Cl)c([N+](=O)[O-])c2)n[nH]1`, the inhibition was -10% (inactive).

Take `O=C(NCCCNC(=O)c1ccccc1Cl)c1cnccn1`: the inhibition is -8.25% (inactive). For `CCOC(=O)c1cc(-c2ccc(Cl)s2)nc2c1c(C)nn2C`, the inhibition is -14.6% (inactive).

On to `Brc1ccc(/C=N/N2CCN(C3c4ccccc4-c4ccccc43)CC2)s1`, for which the inhibition is -10.1% (inactive). With `C[C@H](NC(=O)C1CCN(S(=O)(=O)c2ccccc2)CC1)C(=O)NCc1ccccc1`, the inhibition was -13.1% (inactive).

In the case of `CCOc1ccc(NC(=O)COc2ccc(S(=O)(=O)N3CCCC3)cc2)cc1`, the inhibition is -11.3% (inactive). As for `CC(C)(C)C1CCC(OC(=O)CCC(=O)Nc2ccccc2)CC1` (stereo unspecified), the inhibition is -7.82% (inactive). With `COc1cc(N2C(=O)CC3(CCCC3)CC2=O)cc(OC)c1OC`, the inhibition was -8.06% (inactive).

Turning to `Cc1nc(-c2ccc(Cl)cc2)sc1C(=O)NN`, the inhibition is -6.37% (inactive). With `N#Cc1cccc(CN2CCC(=O)N(CCO)CC2)c1`, the inhibition is -7.6% (inactive). In the case of `COc1ccc(-c2oc3ncn(Cc4ccco4)c(=N)c3c2-c2ccc(OC)cc2)cc1`, the inhibition was 1.5% (inactive). Consider `O=C(CS(=O)(=O)c1ccccc1)Nc1ccc(S(=O)(=O)Nc2ccccn2)cc1`, for which the inhibition was -15.3% (inactive). Consider `O=C(NNC(=O)c1cc(S(=O)(=O)N2CCCCC2)ccc1Cl)c1ccccc1O`, for which the inhibition was -22.3% (inactive). With `COc1ccccc1N1CCN(Cc2cc(OC)c3c(c2)OCO3)CC1`, the inhibition was -8.45% (inactive).

Consider `COc1cc(C(C)=O)ccc1OC(C)C(=O)Nc1ccc(S(=O)(=O)N2CCCC2)cc1` (stereo unspecified), for which the inhibition is -21.8% (inactive). As to `CC(C)NC(=O)c1ccc(Sc2ccccc2)c([N+](=O)[O-])c1`, the inhibition was -1.16% (inactive).

Regarding `O=C(CCC(=O)c1cccs1)NCc1ccccc1`, the inhibition was -6.29% (inactive). For the compound `N=c1ccn(CC(=O)NC(N)=O)c2ccccc12`, the inhibition is -11.8% (inactive). Regarding `O=C(NC(=O)c1ccccc1N1CCCCC1)Nc1ccc(Br)cc1`, the inhibition was -2.62% (inactive). The figure for `O=C(Nc1cccc(O)c1)c1ccc(C(=O)c2ccccc2)o1` is -11.2% (inactive).

As for `C/C(CC(=O)Nc1ccc(N(C)C)cc1)=N\NC(=O)c1ccccc1F`, the inhibition was -16.7% (inactive). The figure for `CCCCN(C)CCNC(=O)C1CCCN(S(=O)(=O)c2cccc3nsnc23)C1` (stereo unspecified) is -18% (inactive); for `Cc1cc(C)c(C#N)c(N2CCC(C(N)=O)CC2)n1` it is -15.2% (inactive). The same measure for `O=C1c2cccc(OCC(=O)N3N=C(c4cccs4)CC3c3ccc(F)cc3)c2CCN1Cc1ccccc1` (stereo unspecified): 9.54% (inactive).

For the compound `Cc1ccc(CN2CCCOCCS2(=O)=O)cc1`, the inhibition was -6.05% (inactive). The figure for `COC(=O)c1cnn2c(C(F)(F)F)cc(-c3ccco3)nc12` is 2.2% (inactive); for `CSCCC(NC(N)=O)C(=O)N(C)CC(=O)Nc1ccc(C)cc1` (stereo unspecified) it is -0.9% (inactive). Take `COc1ccc(S(=O)(=O)NCC(=O)NCc2cc(=O)n(C)c(=O)n2C)cc1F`: the inhibition is -4.59% (inactive). As to `Cn1cc(CN2CCCC(CO)C2)c(-c2ccc(Oc3ccccc3)cc2)n1` (stereo unspecified), the inhibition was -9.5% (inactive). The same measure for `CCCCc1cc(=O)oc2cc(C)cc(OCc3nn[nH]n3)c12`: -25.9% (inactive); for `CCCCOCCCNC(=O)C[C@H]1C[C@@]2(C(=O)OC)C(=C[C@H](C(C)(C)C)O[C@@H]2C)N(CCc2ccc(OC)c(OC)c2)C1=O`: -3.28% (inactive). For the compound `C=C1C(C(C)C)N(C)C2=NC(c3ccccc3)CC(=O)N12` (stereo unspecified), the inhibition was -4.18% (inactive). For the compound `CCOc1ccc(N=C2NC(=O)S/C2=C\c2ccc(O)cc2)cc1`, the inhibition was 24.4% (active). For the compound `COc1ccc(C2c3ccc(O)cc3Oc3ncn(CCCO)c(=N)c32)cc1OC` (stereo unspecified), the inhibition is -4.61% (inactive). The same measure for `CCCCCc1ccc(-c2cn(Cc3ccc4ccccc4c3)nn2)cc1`: -10.2% (inactive); for `Cc1c(NS(=O)(=O)c2ccc(NC3CCCC3)c([N+](=O)[O-])c2)c(=O)n(-c2ccccc2)n1C`: 17.4% (active); for `CCOC(=O)c1c(-c2ccccc2)oc2ccc(OCC(N)=O)cc12`: -17.5% (inactive). With `O=C(O)Cn1c(Cc2ccccc2)nc2ccccc21`, the inhibition was -10% (inactive).

The values above are taken from PubChem BioAssay AID1117279 (The Scripps Research Institute Molecular Screening Center, 2014).
